Cruzain Triton: qHTS Assay for Promiscuous and Specific Inhibitors of Cruzain (with detergent); Cruzipain (Trypanosoma cruzi), P25779; purified cruzain, Z-FR-AMC fluorescence, 0.01% Triton; Potency, µM, for the others: max response, negative = inhibition, actives largely listed as inhibitors; 200,000 tested, 0.43% active; AID 1478, 2009;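 also: plate controls were neutral wells for no effect and buffer without enzyme for full effect; nearly all actives have a fitted effect of over 40% in size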
Target sequence (P25779 123-467 limits assumed): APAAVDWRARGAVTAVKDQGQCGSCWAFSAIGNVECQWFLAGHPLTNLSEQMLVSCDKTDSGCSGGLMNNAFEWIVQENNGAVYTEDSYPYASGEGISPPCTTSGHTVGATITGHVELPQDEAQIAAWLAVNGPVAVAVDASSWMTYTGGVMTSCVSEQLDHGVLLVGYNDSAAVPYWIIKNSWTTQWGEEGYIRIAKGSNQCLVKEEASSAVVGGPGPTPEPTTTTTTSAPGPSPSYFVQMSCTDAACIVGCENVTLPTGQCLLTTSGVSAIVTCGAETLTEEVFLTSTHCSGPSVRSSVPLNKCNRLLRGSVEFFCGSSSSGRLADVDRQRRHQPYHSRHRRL
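Enzyme 1.5 nM, Z-FR-AMC 2 uM, NaOAc 100 mM pH 5.5, DTT 5 mM, Triton X-100 0.01%; 15 min RT compound preincubation; kinetic ex360/em450, 60 s delta.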
Cruzain inh noDet: qHTS Assay for Promiscuous and Specific Inhibitors of Cruzain (without detergent); Cruzipain (Trypanosoma cruzi), P25779; purified cruzain, Z-FR-AMC fluorescence, no detergent; Potency, µM, inactives show max response, negative = inhibition, hits mostly inhibitors; 200,000 tested, 2.3% active; AID 1476, 2009;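 also: plate controls were enzyme without inhibitor for no effect and buffer without enzyme for full effect; nearly all actives have a fitted effect of over 40% in size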
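Purified cruzain at 1.5 nM, pre-incubated 15 min with compound at room temperature in 100 mM sodium acetate pH 5.5, 5 mM DTT, 0.00005% Triton X-100. Reaction started with 2 uM Z-FR-AMC; AMC fluorescence increase over 60 s gives rate.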
The depositor's hits bear a star; ? = inconclusive. Most compounds without a hit are left out; they make up all but 2.4% or so of the library. Calls follow the shape of the dose curve; as a rule, active = well fitted curve in the direction sought with a large enough effect; inconclusive = small, poorly fitted or top-dose-only effect, or another doubt; inactive = no such curve, though single readings can be large; an effect the other way counts as inactive or inconclusive. Potency is read from the fitted curve at half-maximal effect.

SMILES | Cruzain Triton | Cruzain inh noDet
COc1ccc(N(CC(O)Cn2c3ccccc3c3ccccc32)S(=O)(=O)c2ccccc2)cc1 (stereo not drawn) | 33.0% | 15.8µM*
CCc1cc[n+](/C(C(=S)Nc2cccc(C)c2)=C(/[O-])c2ccc(C)c([N+](=O)[O-])c2)cc1 | -9.3% | -21.1%
O=C(Nc1ccccc1F)c1ccc(CNS(=O)(=O)c2cccc(C(F)(F)F)c2)cc1 | 3.3% | ?
Cc1cccc(N2CCN(C(=O)c3cc4ccc5cccnc5c4[nH]3)CC2C)c1 (stereo not drawn) | -7.1% | 12.6µM*
COc1cc(CSc2ncc(CO)n2Cc2ccc(C)cc2)cc(OC)c1 | -5.3% | 10.8%
CCOc1ccccc1NC(=O)CSC1=C(C#N)C(c2ccco2)C(C(=O)Nc2nc3ccccc3s2)=C(C)N1 (stereo not drawn) | -8.6% | 7.94µM*
CCn1c2ccccc2c2cc(NC(=O)CSc3nnc(-c4cccc(F)c4)o3)ccc21 | -9.9% | ?
CCN1c2ccccc2-c2nc(SCC(=O)Nc3cc(F)ccc3F)ncc2S1(=O)=O | -10.4% | -0.7%
CN(C)c1ccc(CNC(=O)Cn2ccc3cc(S(=O)(=O)N4CCCCCC4)ccc32)cc1 | -4.9% | -12.0%
O=C(Nc1cccc(F)c1)C1CCN(S(=O)(=O)c2ccc3[nH]c4c(c3c2)CCCCC4)CC1 | 1.0% | 15.8µM*
O=C(CSc1ncc(-c2ccccc2)[nH]1)Nc1cccc(Br)c1 | -11.8% | 7.3%
Cc1ccc(C)c(Cn2c3ccccc3c3cnn(CC(=O)NC4CCCCCC4)c(=O)c32)c1 | -2.2% | 2.1%
O[C@@](CCN1CCCCC1)(c1ccccc1)C1CCCCC1 | -5.9% | -7.0%
COc1cc2c(cc1NC(=O)CSc1nnnn1-c1ccccc1)oc1ccccc12 | 3.9% | 31.6µM*
Clc1ss/c(=N\c2ccccn2)c1Cl | 1.0% | 25.1µM*
COc1ccc(/C=N/N2C(=O)c3ccccc3C2=O)cc1 | 0.0% | -1.6%
CCOc1ccc2nc(N3C(=O)/C(=C/c4ccccc4)NC3=S)sc2c1 | -1.7% | 12.6µM*
COc1ccc(NC(=O)COC(C)=O)cc1Cl | -0.3% | -0.3%
O=C(O)CN(CCN(CC(=O)O)CC(=O)O)CC(=O)O.[Cu] | 3.5% | 7.0%
O=C(Nc1ccc2c(c1)CCC2)c1cccc(S(=O)(=O)N2CCN(c3ccccc3)CC2)c1 | 0.5% | 25.1µM*
Cc1ccc(S(=O)(=O)Nc2ccc3c(c2)c(C(=O)OC(C)C)c(C)n3S(=O)(=O)c2ccc(C)cc2)cc1 | -3.0% | 5.01µM*
COc1ccc(C2Nc3ccccc3C(=O)N2Cc2ccco2)cc1CN1C(=O)c2ccccc2C1=O (stereo not drawn) | -0.7% | ?
CCOc1ccc(NC(=O)CSc2nccn2-c2cccc(C)c2C)cc1 | -3.8% | -1.7%
Cc1nn(C(C)C(=O)NCc2ccc(OC(C)C)cc2)c(=O)c2c1sc1ccccc12 (stereo not drawn) | ? | 27.6%
COC(=O)c1ccc(OCC2c3cc(OC)c(OC)cc3CCN2C(=O)c2ccc(F)cc2)cc1 (stereo not drawn) | 13.0% | ?
SMILES | Cruzain Triton | Cruzain inh noDet
COc1ccc2c(c1)Cc1sc(NC(=O)c3ccc(Cl)cc3)nc1-2 | -7.0% | 3.16µM*
Cn1ncc2c(Cl)ncnc21 | 2.1% | 14.6%
O=C(/C=C/Nc1ccc(Cc2ccc(N/C=C/C(=O)C(F)(F)F)cc2)cc1)C(F)(F)F | -3.9% | ?
COc1ccc(-c2csc(NC(=O)c3ccc(S(=O)(=O)N4CCc5ccccc5C4)cc3)n2)c(OC)c1 | -1.7% | 3.98µM*
COc1ccc2[nH]c3c(NCCN(C(C)C)C(C)C)ncnc3c2c1 | ? | 12.6µM*
COC(=O)c1sccc1NC(=O)c1cc(-c2ccc(C)cc2)nc2ccccc12 | -4.1% | ?
CC(C)N(C(=O)COC(=O)CNC(=O)c1ccc(Br)cc1)c1ccccc1 | 15.8µM* | 15.8µM*
Cc1ccc(-n2ncc3c(=O)[nH]c(SCC(=O)N4CCN(c5ccccc5)CC4)nc32)cc1 | 0.5% | 25.1µM*
Cc1oc2c(cc(NS(=O)(=O)c3ccc(C(C)C)cc3)c3ccccc32)c1C(=O)O | ? | 19.0%
O=C(Nc1ccc(N2CCCCC2)cc1)c1ccc(F)cc1 | 3.7% | 25.1µM*
N#CCSc1nc2ccc(N3CCCCC3)cc2c(=O)n1Cc1ccccc1 | -0.9% | 25.1µM*
O=C(NC1CCCc2ccccc21)c1cccc(S(=O)(=O)N2CCN(c3ccccc3)CC2)c1 (stereo not drawn) | -2.0% | ?
CCCCN(CCCC)S(=O)(=O)c1ccc(NC(=O)c2c(-c3ccccc3)noc2C)cc1 | -7.4% | -8.7%
COc1cccc(-n2c(=O)c3c(C)c(C(=O)N(C)C)sc3n(CC(=O)Nc3ccc(C)cc3Cl)c2=O)c1 | 0.2% | -7.1%
CCOC(=O)c1c(C)oc2nc(C)nc(NCC3CCN(Cc4cccc(Cl)c4)CC3)c12 | -0.4% | -3.1%
Cc1ccc(N=C2NC(=O)/C(=C\c3cccs3)S2)cc1C | -4.4% | 25.1µM*
COc1cc(OC)cc(-c2nc(-c3ccccc3OC)no2)c1 | -1.5% | ?
CCOCCCNC(=O)c1cc2c(=O)n(C)c3ccccc3c2n1C | -1.7% | -10.6%
COc1cc2ccccc2cc1C(=O)Nc1ccccc1N1CCN(S(C)(=O)=O)CC1 | -5.8% | 25.1µM*
O=C1CSC2(C(=O)N(Cc3c(F)cccc3Cl)c3ccccc32)N1c1ccc(F)c(F)c1 (stereo not drawn) | -7.2% | -19.4%
c1ccc2[nH]c(CSc3ncnc4c3oc3ccccc34)nc2c1 | ? | 15.8µM*
O=C(Nc1nc(-c2ccccc2)cs1)c1cccc([N+](=O)[O-])c1 | -2.6% | ?
O=c1c2c3c(sc2nnn1Cc1ccc(F)cc1)CCCC3 | -1.8% | -8.1%
COc1ccccc1CN1CCCC2(CCNCC2)C1 | 2.9% | 7.2%
Cc1ccc(C(=O)Cn2nnc3c(sc4nc5c(c(-c6ccccc6)c43)CCC5)c2=O)cc1 | -3.0% | 20µM*
SMILES | Cruzain Triton | Cruzain inh noDet
COc1ccc(C(Cl)=C(c2ccc(OC)cc2)c2ccc(OC)cc2)cc1 | -4.6% | 20µM*
Fc1ccc(N2CCN(c3ncnc4onc(-c5ccc(Cl)cc5)c34)CC2)cc1 | -7.8% | 3.9%
CC(C)c1ccc(/C=C(/C#N)c2nnc(NC(=O)c3ccccc3)s2)cc1 | -6.2% | 12.6µM*
COc1cc(NC(=S)NC(=O)c2ccc(F)cc2)ccc1NC(=O)c1ccco1 | 2.2% | ?
COc1cccc(/C=N/NC(=O)c2cc(-c3cccn3C)n[nH]2)c1 | 1.0% | 25.1µM*
COc1ccc(/C=N/NC(=O)c2nn(-c3ccc(C)c(C)c3)c(=O)c3ccccc23)cc1 | -6.4% | -10.7%
CC1CC[C@@]2(C(=O)O)CCC3(C)C(=CCC4[C@]5(C)CC(O)C(O)[C@](C)(CO)C5C(O)C[C@@]43C)C2C1C (stereo partly drawn) | 3.7% | ?
CCOC(=O)c1cc(S(=O)(=O)Nc2ccc(C)cc2Cl)[nH]n1 | -1.5% | 3.5%
c1ccc(-c2nc(CSc3nnnn3-c3ccccc3)cs2)cc1 | -1.3% | -1.7%
COc1cc(OC)c2c(C)c(CC(=O)NCc3ccccc3OC)c(=O)oc2c1 | -3.3% | ?
Cc1ccc(Cl)cc1NC(=O)COC(=O)c1ccc(COc2ccc3c(C)cc(=O)oc3c2)cc1 | -1.4% | 7.94µM*
Cc1ccc(C(=O)c2c(C)oc3c2C(=O)C(=O)c2ccccc2-3)cc1 | -4.3% | ?
O=C(NCCc1ccc(Cl)cc1)c1cc2c(s1)-c1ccccc1OC2 | -22.0% | ?
CCOc1ccc(CNC(=O)C2CCN(S(=O)(=O)c3cn(C)cn3)CC2)cc1OC | -2.6% | 2.7%
O=C1C=CC(=O)C(Cl)=C1 | -1.2% | -7.8%
CN(C)c1ccc(C2(c3ccc(N(C)C)cc3)OC(=O)c3cc(N(C)C)ccc32)cc1 | -5.2% | 25.1µM*

Screening results deposited in PubChem BioAssay by National Center for Advancing Translational Sciences (NCATS).
